In PubChem BioAssay (NCI) one finds growth data, which are given here for 7 compounds.

This is part of a sample that, as a whole, favours compounds with a hit. Of some 83,000 tested, about 20% had one in any assay.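 Cell lines were cultured in 96-well plates, exposed to a single compound concentration, and assessed for percent growth 48 hours later.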 Values without a mark were called inactive. The source made the active and inactive calls. The calls were made as follows: active = growth percent below 10; inactive = the rest.

Some test systems named below: K-562 leukemia; MALME-3M melanoma; MDA-MB-231 breast; RXF 393 renal; SF-268 CNS; SF-295 CNS; SF-539 CNS; UACC-257 melanoma; M14 melanoma; HCT-15 colon; HT29 colon; SNB-75 CNS; U251 CNS; PC-3 prostate; SK-MEL-5 melanoma; UACC-62 melanoma; LOX IMVI melanoma; SK-MEL-28 melanoma; SNB-19 CNS; SK-MEL-2 melanoma.
Common to all, as to experiment: NCI-60 one-dose screen, 48 h (100 = growth as untreated, 0 = no growth, -100 = all killed)
Details in all cases: 10 µM

For the compound `COc1ccc(S(=O)(=O)NCCCNc2nccc(-c3c(-c4ccc(F)cc4)nc4sccn34)n2)cc1`, the growth in the assay on K-562 leukemia is 17.6%; in the assay with MALME-3M melanoma it was 57.7%; in the assay with MDA-MB-231 breast it was 75.4%; in the assay on RXF 393 renal, 68.1%; with SF-268 CNS, 50.6%; in the assay on SF-295 CNS, 45.7%. Besides, the growth was 93.7% with SF-539 CNS; 67.7% with UACC-257 melanoma; 57.3% in the assay with M14 melanoma; 57.2% in the assay on HCT-15 colon; 11% with HT29 colon; 49.3% in the assay with SNB-75 CNS. Moreover, the growth in the assay with U251 CNS is 50%; in the assay with PC-3 prostate, 52.9%; with SK-MEL-5 melanoma, 49.5%; in the assay with UACC-62 melanoma, 48.5%; in the assay on LOX IMVI melanoma, 40.1%; with SK-MEL-28 melanoma, 73.5%.
On to `COc1ccc2c(c1)O/C(=C\c1ccc([N+](=O)[O-])o1)C2=O`, for which the growth in the assay on K-562 leukemia is 2.05% (active); in the assay with MALME-3M melanoma, -37.1% (active); in the assay with MDA-MB-231 breast it was 8.07% (active); in the assay on RXF 393 renal it was -74% (active); with SF-268 CNS, -5.87% (active); in the assay with SF-295 CNS, 9.85% (active). Also, the growth was -43.2% (active) in the assay on SF-539 CNS; -13.1% (active) with UACC-257 melanoma; -15.5% (active) in the assay with M14 melanoma; 2.39% (active) in the assay with HCT-15 colon; -33.1% (active) in the assay on HT29 colon; 58.7% with SNB-75 CNS. In addition, the growth in the assay on SNB-19 CNS was 59.7%; in the assay on U251 CNS, 9.08% (active); with PC-3 prostate, -2.47% (active); with SK-MEL-5 melanoma, 13%; with LOX IMVI melanoma, -64.7% (active); with SK-MEL-28 melanoma it was 41.9%. Besides, the growth in the assay on SK-MEL-2 melanoma was -39.4% (active).
As to `CC(=O)c1nc2ccccc2n1CCNC(N)=O`, the growth in the assay on K-562 leukemia is 44.1%; in the assay on MALME-3M melanoma it was 55.8%; in the assay on MDA-MB-231 breast, 77.2%; with RXF 393 renal, 90.9%; in the assay with SF-268 CNS, 71.9%; in the assay on SF-295 CNS, 127%. Besides, the growth was 79.7% in the assay on SF-539 CNS; 94.8% in the assay with UACC-257 melanoma; 73.8% in the assay on M14 melanoma; 103% with HCT-15 colon; 35.9% in the assay with HT29 colon; 24% in the assay on SNB-75 CNS. For the same compound, the growth is 69.8% in the assay on U251 CNS; 72% in the assay with PC-3 prostate; 82.7% in the assay with SK-MEL-5 melanoma; 86.6% in the assay on UACC-62 melanoma; 62.4% in the assay with LOX IMVI melanoma; 89.6% in the assay with SK-MEL-28 melanoma. The growth in the assay with SK-MEL-2 melanoma was 84%.
For the compound `O=C(Nc1ccc(CO)cc1)c1ccccc1Nc1ccnc(C(F)(F)F)c1`, the growth in the assay on K-562 leukemia is 93.7%; in the assay on MALME-3M melanoma it was 92.5%; in the assay on MDA-MB-231 breast, 96.9%; with RXF 393 renal, 120%; with SF-268 CNS, 99.3%; in the assay with SF-295 CNS it was 111%. The growth is 101% with SF-539 CNS; 102% with UACC-257 melanoma; 99.8% in the assay with M14 melanoma; 103% in the assay on HCT-15 colon; 109% in the assay on HT29 colon; 87.8% with SNB-75 CNS. In addition, the growth in the assay with SNB-19 CNS is 106%; in the assay with U251 CNS it was 95.4%; in the assay with PC-3 prostate, 99.5%; in the assay with SK-MEL-5 melanoma, 107%; in the assay with LOX IMVI melanoma it was 92.2%; in the assay with SK-MEL-28 melanoma it was 101%. In addition, the growth in the assay with SK-MEL-2 melanoma is 123%.
As to `Nc1ccccc1NC(=O)CCCCC(=O)Nc1ccc2c(c1)/C(=C/c1ccc[nH]1)C(=O)N2`, the growth in the assay with K-562 leukemia was 99.6%; with MALME-3M melanoma, 32.9%; in the assay with MDA-MB-231 breast it was 93%; with RXF 393 renal, 62.9%; in the assay with SF-268 CNS it was 71.9%; in the assay with SF-295 CNS, 98.4%. For the same compound, the growth in the assay with SF-539 CNS was 53.1%; in the assay on UACC-257 melanoma it was 97.9%; in the assay on M14 melanoma, 69.9%; with HCT-15 colon, 92.2%; in the assay on HT29 colon, 67.2%; in the assay on SNB-75 CNS, 16.9%. Further, the growth in the assay on SNB-19 CNS is 76.4%; in the assay with PC-3 prostate, 81.6%; in the assay on SK-MEL-5 melanoma it was 87.7%; in the assay with UACC-62 melanoma, 58%; in the assay on LOX IMVI melanoma, 85.2%; in the assay with SK-MEL-28 melanoma it was 86.1%. Besides, in the assay with SK-MEL-2 melanoma, the growth is 46.2%.
Consider `Cc1cc2c(C)c3cc(C)c(N)cc3nc2cc1N`, for which the growth with K-562 leukemia was 1.18% (active); in the assay with MALME-3M melanoma, -3.24% (active); in the assay with MDA-MB-231 breast it was 20.3%; in the assay on RXF 393 renal it was 16.3%; in the assay with SF-268 CNS it was 15.2%; in the assay with SF-295 CNS, 39.5%. The growth in the assay with SF-539 CNS was 19.4%; with UACC-257 melanoma, 18.9%; in the assay on M14 melanoma it was 9.16% (active); with HCT-15 colon, 24.8%; in the assay on HT29 colon, -25.5% (active); with SNB-75 CNS it was 21.8%. Further, the growth with SNB-19 CNS is 18.3%; with PC-3 prostate, 7.77% (active); in the assay on SK-MEL-5 melanoma, 19.8%; with UACC-62 melanoma it was 24.2%; with LOX IMVI melanoma it was 4.46% (active); in the assay on SK-MEL-28 melanoma, 38.9%. Further, in the assay with SK-MEL-2 melanoma, the growth is -18.1% (active).
Turning to `CCOCC(=O)C(C#N)c1ccc(Cl)c(Cl)c1` (configuration not stated), the growth in the assay with K-562 leukemia is 94.6%; in the assay with MALME-3M melanoma it was 106%; in the assay with MDA-MB-231 breast, 105%; in the assay on RXF 393 renal, 94.8%; in the assay on SF-268 CNS it was 106%; with SF-295 CNS, 89.3%. Further, the growth in the assay with SF-539 CNS is 94.8%; in the assay with UACC-257 melanoma, 92%; in the assay with M14 melanoma, 113%; with HCT-15 colon, 89.9%; with HT29 colon, 104%; with SNB-75 CNS, 78.2%. The growth was 107% with SNB-19 CNS; 87% in the assay with PC-3 prostate; 96% in the assay on SK-MEL-5 melanoma; 95.4% in the assay with UACC-62 melanoma; 100% with LOX IMVI melanoma; 100% with SK-MEL-28 melanoma. The growth in the assay on SK-MEL-2 melanoma was 115%.
